The source made the active and inactive calls.
Tested on: Wnt5a (protein binding on small-molecule microarray)
Assay: small molecules binding Wnt5a protein – biophysical, small-molecule microarray, 635/667 nm fluorescence, primary screen (AID 1142);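 also: fluorescence read at 667 nm with signal to noise per printed feature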
Conditions: 635 nm fluorescence, higher = more signal

SMILES	composite z-score
C=CCC(OC(C)=O)[C@@H]1[C@@H](N(Cc2ccc(-c3ccccc3)cc2)C(=O)Cc2ccc(OC)cc2)c2cc(OCCCO)ccc2N1C(=O)Cc1ccc2ccccc2c1 (stereo partly specified)	-0.263
CN1C(=O)C2C=CC(C(O)C#Cc3ccccc3)N(N3CCCCC3)C2C1=O (stereo unspecified)	1.11
C=CC(=C)[C@H]1Oc2ccccc2S(=O)(=O)N2CCC[C@@H]12	0.0964
C=CCC(OC(C)=O)[C@@H]1[C@@H](N(Cc2ccc(-c3cccc(C(F)(F)F)c3)o2)C(=O)c2ccc(C)cc2)c2cc(OCCCO)ccc2N1C(=O)Cc1ccc2ccccc2c1 (stereo partly specified)	-0.125
COCCOC(=O)N1C(=O)[C@@]2(c3cc(C#CCC(C(=O)OC)C(=O)OC)ccc31)[C@H](C(=O)N1CCN(c3ncccn3)CC1)[C@H]1C(=O)O[C@H](c3ccccc3)[C@H](c3ccccc3)N1[C@@H]2c1ccccc1OCCO	0.833
CC(C)=CCCC(C)=CC(O)C1C=CC2C(=O)N(C)C(=O)C2N1Nc1ccccc1 (stereo unspecified)	0.485

Tested on: not listed separately
Assay: ATP-based viability of Huh7 replicon cells – cell-based, CellTiter-Glo luminescence, basal, 48 h, cytotoxicity control for HCV replication inhibitor project, primary screen (AID 1143);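 also: Huh7 hepatoma cells carrying a hepatitis C replication reporter with no stimulus; test concentration not given here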
Conditions: higher = more signal, called active from +8 up or from −8 down

SMILES	z-score
C=CCN1C(=O)[C@@]2(Cc3ccccc31)N=C(c1ccc(OCCCO)cc1)O[C@H]2c1ccccc1	-3.53 (inactive)
[N-]=[N+]=Nc1ccccc1[C@@H]1OC(c2ccc(OCCCO)cc2)=N[C@]1(CCS(=O)(=O)c1ccccc1)C(N)=O	-1.12 (inactive)
CN(C)C(=O)[C@@]1(CCS(=O)(=O)c2ccccc2)COC(c2ccc(OCCCO)cc2)=N1	-3.66 (inactive)
CCOC(=O)C[C@H]1[C@H](OC(=O)c2cc3ccccc3oc2=O)[C@@H](NC(=O)c2ccccc2)c2cc(OCCCO)ccc2N1C(=O)c1ccc2ccccc2n1	-0.468 (inactive)
C=CCOC(=O)[C@H]1[C@@H]2C(=O)O[C@@H](c3ccccc3)[C@@H](c3ccccc3)N2[C@@H](c2ccc(OCCOC(=O)[C@H]3C[C@H]4C(=O)N[C@@H](CCCCNC(C)=O)C(=O)N4[C@H]3c3cccc(OCCO)c3)cc2)[C@]12C(=O)Nc1ccccc12	-1.1 (inactive)
CC(C)C(CO)N1C(=O)[C@@H]2C3C(=O)OCCC/C=C\[C@H]3OC23C=CCN(CCN2CCOCC2)C(=O)[C@@H]13 (stereo partly specified)	0.39 (inactive)
O=C(NCCN1CCOCC1)C1N=C(c2ccc(OCCCO)cc2)N(c2ccccc2)O1 (stereo unspecified)	0.213 (inactive)
COC(=O)[C@@]1(Cc2ccccc2)[C@H]2c3cc(C(=O)N4CCCC4)n(Cc4ccc(S(C)(=O)=O)cc4)c3C[C@H]2CN1C(=O)c1ccccc1	-1.22 (inactive)
O=C1[C@@]23C=C(Br)[C@H](C[C@@H]2CCOC3)[C@@]12CO2	0.35 (inactive)
O=C(c1ccccc1)N1C(=O)[C@]2(COC(c3ccc(OCCCO)cc3)=N2)Cc2ccccc21	-3.03 (inactive)
Cc1nc2cc(Br)ccc2c(=O)o1	-1.66 (inactive)
CCCCC(CC)C(O)C1C=CC2C(=O)N(Cc3ccccc3)C(=O)C2N1n1cnnc1 (stereo unspecified)	-0.114 (inactive)
CC(C)C(O)C1C=CC2C(=O)NC(=O)C2N1Nc1ccc(Cl)cc1Cl (stereo unspecified)	-0.158 (inactive)
COCCOC(=O)N1C(=O)[C@@]2(c3ccccc31)[C@H](c1ccc(O)cc1)N1[C@H](c3ccccc3)[C@H](c3ccccc3)OC(=O)[C@H]1[C@@H]2C(=O)Nc1nc2ccccc2s1	-1.67 (inactive)
CC(C)C(=C=CC[C@@H](O)c1ccc(OCCO)cc1)C[C@@H](O)COCc1ccccc1	-2.24 (inactive)
O=C1C2C=CC(C(O)Cc3ccccc3)N(n3cnnc3)C2C(=O)N1Cc1ccccc1 (stereo unspecified)	0.0633 (inactive)
COCCOC(=O)N1C(=O)[C@@]2(c3cc(C#Cc4ccc(OC)cc4)ccc31)[C@H](c1ccc(O)cc1)N1[C@H](c3ccccc3)[C@H](c3ccccc3)OC(=O)[C@H]1[C@@H]2C(=O)N1CCc2cc(OC)c(OC)cc2C1	-1.93 (inactive)
COc1cc2c(cc1O)C(C1CC1)N(Cc1sc3ccccc3c1Cl)CC2 (stereo unspecified)	-5.05 (inactive)

SMILES	z-score
CC(C)C(=C=CC[C@H](O)c1ccc(OCCO)cc1)CCO	-1.97 (inactive)
CC(=O)NCCCC[C@@H]1NC(=O)[C@@H]2C[C@H](C(=O)NCCCCCNC(=O)CS)[C@H](c3cccc(OCCO)c3)N2C1=O	-1.12 (inactive)
NC(=O)NCC#Cc1ccc2c(c1)[C@]1(C(=O)N2)[C@H](c2ccc(O)cc2)N2[C@H](c3ccccc3)[C@H](c3ccccc3)OC(=O)[C@H]2[C@@H]1C(=O)O	0.0192 (inactive)
COc1cc(Br)cc(C(O)C2C=CC3C(=O)N(C)C(=O)C3N2N2CCCCC2)c1OC (stereo unspecified)	0.4 (inactive)
COc1ccc(CCNC(=O)[C@@H]2c3ccccc3C(=O)N(Cc3ccccc3Cl)[C@H]2c2ccc(CO)cc2)cc1	-0.124 (inactive)
CCCCN1CC=CC23O[C@@H]4C=CCCOC(=O)C4[C@H]2C(=O)N(CCCCCCO)[C@@H]3C1=O (stereo partly specified)	0.311 (inactive)
CCOC(=O)C[C@H]1[C@H](OC(=O)c2ccc(C(=O)c3ccccc3)cc2)[C@@H](NC(=O)c2ccccc2)c2cc(OCCCO)ccc2N1C(=O)c1ccc2ccccc2n1	-0.0123 (inactive)
C=CCOC(=O)[C@H]1[C@@H]2C(=O)O[C@@H](c3ccccc3)[C@@H](c3ccccc3)N2[C@@H](c2ccc(OCCOC(=O)[C@H]3C[C@H]4C(=O)N[C@@H](CCCC[N+](C)(C)C)C(=O)N4[C@H]3c3ccc(O)cc3)cc2)[C@]12C(=O)Nc1ccc(I)cc12	-0.326 (inactive)
CC(CO)N1C(=O)[C@@H]2C3C(=O)OCCC/C=C\[C@H]3OC23C=CCN(C(C)(C)C)C(=O)[C@@H]13 (stereo partly specified)	0.559 (inactive)
CC1CC/C=C\[C@H]2OC34C=CCN(C(C)(C)C)C(=O)[C@H]3N(C(C)CO)C(=O)[C@@H]4C2C(=O)O1 (stereo partly specified)	0.4 (inactive)
COc1ccc(C#Cc2ccc3c(c2)[C@]2(C(=O)N3)[C@H](C(=O)Nc3nc4ccccc4s3)[C@H]3C(=O)O[C@H](c4ccccc4)[C@H](c4ccccc4)N3[C@@H]2c2ccc(O)cc2)cc1	-1.3 (inactive)
C=CCC(OC(C)=O)[C@@H]1[C@@H](N(Cc2ccc(-c3ccccc3)cc2)C(=O)Cc2ccc(OC)cc2)c2cc(OCCCO)ccc2N1C(=O)Cc1ccc2ccccc2c1 (stereo partly specified)	-1.45 (inactive)
CN1C(=O)C2C=CC(C(O)C#Cc3ccccc3)N(N3CCCCC3)C2C1=O (stereo unspecified)	0.913 (inactive)
C=CC(=C)[C@H]1Oc2ccccc2S(=O)(=O)N2CCC[C@@H]12	-4.18 (inactive)
C=CCC(OC(C)=O)[C@@H]1[C@@H](N(Cc2ccc(-c3cccc(C(F)(F)F)c3)o2)C(=O)c2ccc(C)cc2)c2cc(OCCCO)ccc2N1C(=O)Cc1ccc2ccccc2c1 (stereo partly specified)	-0.0329 (inactive)
COCCOC(=O)N1C(=O)[C@@]2(c3cc(C#CCC(C(=O)OC)C(=O)OC)ccc31)[C@H](C(=O)N1CCN(c3ncccn3)CC1)[C@H]1C(=O)O[C@H](c3ccccc3)[C@H](c3ccccc3)N1[C@@H]2c1ccccc1OCCO	-3.78 (inactive)
CC(C)=CCCC(C)=CC(O)C1C=CC2C(=O)N(C)C(=O)C2N1Nc1ccccc1 (stereo unspecified)	-2.96 (inactive)
